Inconclusive results are not listed. Where a call stands in place of a potency, no number is given. A number with no mark means an inactive call. The source made the active and inactive calls. Calls follow the shape of the dose curve; as a rule, active = well fitted curve in the direction sought with a large enough effect in the repeat runs; inconclusive = weak or mixed curves; inactive = no such curve, though single readings can be large; an effect the other way counts as inactive or inconclusive.
Legend:
[1] = target: Cytochrome P450 2C19 (Homo sapiens) (UniProt P33261); assay: Cytochrome P450 Family 2 Subfamily C Member 19 (CYP2C19) small molecule antagonists: luciferase reporter qHTS assay (AID 1671197); also: nearly all actives have a fitted effect of over 65% in size; as to activity change, negative = inhibition: series mostly up to about 120 µM
Chain of Cytochrome P450 2C19 (Homo sapiens) (P33261 whole entry, looked up): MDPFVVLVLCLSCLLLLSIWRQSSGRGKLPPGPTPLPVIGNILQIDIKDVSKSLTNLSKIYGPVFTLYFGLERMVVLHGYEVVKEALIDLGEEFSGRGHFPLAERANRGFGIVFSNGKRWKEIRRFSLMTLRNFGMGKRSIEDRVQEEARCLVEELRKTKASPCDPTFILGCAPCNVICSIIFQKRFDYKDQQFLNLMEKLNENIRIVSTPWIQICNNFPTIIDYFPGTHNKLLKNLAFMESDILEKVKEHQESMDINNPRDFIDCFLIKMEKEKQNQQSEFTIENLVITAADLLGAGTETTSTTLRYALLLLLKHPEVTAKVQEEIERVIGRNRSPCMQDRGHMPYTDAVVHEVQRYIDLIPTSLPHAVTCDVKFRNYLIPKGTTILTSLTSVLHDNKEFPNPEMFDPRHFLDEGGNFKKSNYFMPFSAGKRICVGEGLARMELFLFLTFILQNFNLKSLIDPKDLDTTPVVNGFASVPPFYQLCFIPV
Method in brief: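 P450-Glo CYP2C19 screening system; proluciferin substrate; DMSO compound stocks; 10 min RT preincubation; NADPH regeneration, 1 h at 37C; luciferin detection reagent, 20 min RT; luminescence as RLU.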

[2] = target: Cytochrome P450 1A2 (Homo sapiens) (UniProt P05177); assay: Cytochrome P450 Family 1 Subfamily A Member 2 (CYP1A2) small molecule antagonists: luciferase reporter qHTS assay (AID 1671199); also: nearly all actives have a fitted effect of over 50% in size; as to activity change, negative = inhibition: series mostly up to about 120 µM
Chain of Cytochrome P450 1A2 (Homo sapiens) (P05177 whole entry, looked up): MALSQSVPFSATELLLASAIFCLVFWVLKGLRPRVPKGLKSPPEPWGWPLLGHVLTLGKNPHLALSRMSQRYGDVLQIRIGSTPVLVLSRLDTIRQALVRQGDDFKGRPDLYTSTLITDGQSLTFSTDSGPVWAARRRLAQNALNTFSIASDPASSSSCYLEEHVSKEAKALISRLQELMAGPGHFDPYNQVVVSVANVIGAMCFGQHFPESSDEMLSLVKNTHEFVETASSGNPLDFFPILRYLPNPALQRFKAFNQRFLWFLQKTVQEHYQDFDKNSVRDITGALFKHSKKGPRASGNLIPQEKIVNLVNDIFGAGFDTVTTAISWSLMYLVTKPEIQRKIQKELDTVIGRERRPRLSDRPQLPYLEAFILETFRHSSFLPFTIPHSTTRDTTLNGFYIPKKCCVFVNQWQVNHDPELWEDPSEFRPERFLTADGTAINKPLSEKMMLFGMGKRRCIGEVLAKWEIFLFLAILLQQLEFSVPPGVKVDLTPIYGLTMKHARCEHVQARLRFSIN
Method in brief: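 Inhibition of CYP1A2 conversion of proluciferin to luciferin, detected by luminescence. Reaction run 1 h at room temperature with NADPH regeneration after brief compound preincubation.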

[3] = target: Voltage-gated inwardly rectifying potassium channel KCNH2 (Homo sapiens) (UniProt Q12809); assay: Human Ether-a-go-go-Related Gene (hERG) channel small molecule antagonists: fluorescence cell-based qHTS assay (AID 1671200); also: nearly all actives have a fitted effect of over 50% in size;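 as to activity change, negative = inhibition: hERG-expressing U2OS cells given a thallium stimulus after FluxOR II dye loading; series mostly up to about 77 µM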
Chain of Voltage-gated inwardly rectifying potassium channel KCNH2 (Homo sapiens) (Q12809 whole entry, looked up): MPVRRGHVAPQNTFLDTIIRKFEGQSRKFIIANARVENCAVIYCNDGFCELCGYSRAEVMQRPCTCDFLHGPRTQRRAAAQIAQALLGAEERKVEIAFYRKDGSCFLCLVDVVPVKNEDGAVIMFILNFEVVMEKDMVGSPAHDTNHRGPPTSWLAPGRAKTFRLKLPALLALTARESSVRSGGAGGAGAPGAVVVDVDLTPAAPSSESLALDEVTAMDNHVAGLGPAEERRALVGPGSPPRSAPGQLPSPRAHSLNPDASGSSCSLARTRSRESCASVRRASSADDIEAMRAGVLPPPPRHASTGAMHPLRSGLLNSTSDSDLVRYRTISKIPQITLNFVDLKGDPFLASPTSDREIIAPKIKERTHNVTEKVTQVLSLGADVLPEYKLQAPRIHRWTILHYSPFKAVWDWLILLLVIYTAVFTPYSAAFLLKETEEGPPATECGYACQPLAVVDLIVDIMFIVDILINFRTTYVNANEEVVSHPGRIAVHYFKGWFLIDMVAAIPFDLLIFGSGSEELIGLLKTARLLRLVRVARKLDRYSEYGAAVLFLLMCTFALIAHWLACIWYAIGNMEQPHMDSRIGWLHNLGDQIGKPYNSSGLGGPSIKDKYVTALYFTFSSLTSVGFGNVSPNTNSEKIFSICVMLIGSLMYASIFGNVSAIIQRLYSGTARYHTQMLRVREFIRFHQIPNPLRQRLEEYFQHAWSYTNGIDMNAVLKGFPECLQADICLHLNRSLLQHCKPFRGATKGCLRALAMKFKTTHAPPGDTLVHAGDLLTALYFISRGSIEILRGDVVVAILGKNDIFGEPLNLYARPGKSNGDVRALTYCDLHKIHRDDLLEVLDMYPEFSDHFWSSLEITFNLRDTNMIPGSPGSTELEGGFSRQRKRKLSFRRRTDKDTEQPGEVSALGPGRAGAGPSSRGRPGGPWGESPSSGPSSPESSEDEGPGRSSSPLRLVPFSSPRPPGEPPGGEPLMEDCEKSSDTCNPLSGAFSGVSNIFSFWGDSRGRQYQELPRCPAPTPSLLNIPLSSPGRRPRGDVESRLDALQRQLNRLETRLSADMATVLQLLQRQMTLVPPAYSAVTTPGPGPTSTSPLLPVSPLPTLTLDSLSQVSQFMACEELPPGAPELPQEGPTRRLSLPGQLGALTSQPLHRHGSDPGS
Method in brief: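 Cell line hERG-U2OS; dye FluxOR II, 1 h RT dark; Tl+ stimulus; ex 480/em 540 nm, read each second for 2 min.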

[4] = target: Cytochrome P450 2C9 (Homo sapiens) (UniProt P11712); assay: Cytochrome P450 Family 2 Subfamily C Member 9 (CYP2C9) small molecule antagonists: luciferase reporter qHTS assay (AID 1671198); also: nearly all actives have a fitted effect of over 50% in size; as to activity change, negative = inhibition: series mostly up to about 120 µM
Chain of Cytochrome P450 2C9 (Homo sapiens) (P11712 whole entry, looked up): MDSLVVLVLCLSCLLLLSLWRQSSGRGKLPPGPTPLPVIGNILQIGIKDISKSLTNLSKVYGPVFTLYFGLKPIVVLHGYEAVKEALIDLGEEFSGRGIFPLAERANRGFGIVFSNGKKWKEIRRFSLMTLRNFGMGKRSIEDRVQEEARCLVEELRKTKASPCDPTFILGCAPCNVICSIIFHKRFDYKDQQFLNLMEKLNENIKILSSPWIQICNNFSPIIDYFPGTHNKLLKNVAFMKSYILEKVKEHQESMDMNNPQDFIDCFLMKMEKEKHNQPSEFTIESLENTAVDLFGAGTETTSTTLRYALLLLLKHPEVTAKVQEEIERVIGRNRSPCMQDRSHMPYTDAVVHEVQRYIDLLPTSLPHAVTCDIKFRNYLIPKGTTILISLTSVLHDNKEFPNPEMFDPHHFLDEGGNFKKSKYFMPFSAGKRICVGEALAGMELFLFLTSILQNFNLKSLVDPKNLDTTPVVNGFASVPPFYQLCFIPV
Method in brief: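 Enzyme-substrate mix preincubated with compound 10 min at room temperature; reaction started with NADPH regeneration solution, 1 h 37C. Luminescent luciferin product read after 20 min detection reagent.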

[5] = target: Cytochrome P450 3A4 (Homo sapiens) (UniProt P08684); assay: Cytochrome P450 Family 3 Subfamily A Member 4 (CYP3A4) small molecule antagonists: luciferase reporter qHTS assay (AID 1671201); also: nearly all actives have a fitted effect of over 50% in size; as to activity change, negative = inhibition: series mostly up to about 120 µM
Chain of Cytochrome P450 3A4 (Homo sapiens) (P08684 whole entry, looked up): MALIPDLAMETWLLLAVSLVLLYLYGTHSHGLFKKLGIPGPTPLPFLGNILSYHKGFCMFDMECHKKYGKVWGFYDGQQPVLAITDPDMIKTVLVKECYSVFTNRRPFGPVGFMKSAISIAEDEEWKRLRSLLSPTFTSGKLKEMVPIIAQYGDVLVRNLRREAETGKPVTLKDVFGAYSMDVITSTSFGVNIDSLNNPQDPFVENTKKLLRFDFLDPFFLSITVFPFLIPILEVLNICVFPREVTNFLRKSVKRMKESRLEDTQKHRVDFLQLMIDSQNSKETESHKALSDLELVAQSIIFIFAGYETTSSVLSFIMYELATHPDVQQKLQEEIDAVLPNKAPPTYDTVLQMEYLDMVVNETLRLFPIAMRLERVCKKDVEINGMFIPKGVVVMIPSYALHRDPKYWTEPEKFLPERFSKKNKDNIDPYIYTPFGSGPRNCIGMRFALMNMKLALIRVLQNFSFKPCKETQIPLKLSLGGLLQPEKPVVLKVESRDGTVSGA
Method in brief: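 Room-temperature assay throughout: 10 min compound–enzyme/substrate preincubation, 1 h reaction after NADPH regeneration solution, 20 min detection. Luciferin formed from proluciferin substrate is quantified by luminescence.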
Potency is read from the fitted curve at half-maximal effect.

CCCCCC=CCC=CCCCCCCCC(=O)OCC
Potency [1]: 21.9 µM (active)
Potency [2]: 27.5 µM (active)

Cc1ccccc1N1C(=O)c2cc(S(N)(=O)=O)c(Cl)cc2NC1C (stereo not given)
Potency [1]: inactive
Potency [2]: inactive
Potency [3]: inactive

CCCCCCCCCCCCCCCCBr
activity change, negative = inhibition [1]: 0.164% [at 23.6 µM]
activity change, negative = inhibition [4]: -1.68% [at 23.6 µM]
activity change, negative = inhibition [3]: 1.22% [at 15.8 µM]
activity change, negative = inhibition [5]: -0.429% [at 23.6 µM]

CC(C)CCCCCOC(=O)CCCCC(=O)OCCCCCC(C)C
Potency [1]: inactive
Potency [2]: inactive
Potency [3]: inactive
Potency [5]: 35.6 µM (active)

ON(Cc1ccccc1)Cc1ccccc1
Potency [1]: 7.1 µM (active)
Potency [2]: 5.64 µM (active)
Potency [3]: inactive
Potency [5]: 10 µM (active)

O=C(CS)OCCOC(=O)CS
Potency [1]: inactive
Potency [2]: 39.9 µM (active)
Potency [3]: inactive
Potency [5]: 28.3 µM (active)

Nc1ccc(Cl)cc1[N+](=O)[O-]
Potency [1]: inactive
Potency [2]: 9.93 µM (active)
Potency [3]: inactive

C=CCNc1nc(NCC=C)nc(N2CCN(C(c3ccc(F)cc3)c3ccc(F)cc3)CC2)n1
Potency [1]: inactive
Potency [2]: inactive

COCCOC(=O)C1=C(C)NC(C)=C(C(=O)OC/C=C/c2ccccc2)C1c1cccc([N+](=O)[O-])c1 (stereo not given)
Potency [1]: 1.55 µM (active)
Potency [2]: 15.5 µM (active)
Potency [3]: inactive

CCC(C)(C)C1CCC(O)CC1 (stereo not given)
Potency [1]: inactive
Potency [4]: inactive
Potency [5]: inactive

C1COCO1
Potency [1]: inactive
Potency [2]: inactive
Potency [3]: inactive
Potency [5]: inactive

COc1ccc([C@@H]2Sc3ccccc3NC(=O)[C@@H]2O)cc1
Potency [1]: 21.9 µM (active)
Potency [4]: 17.4 µM (active)
Potency [3]: inactive
Potency [5]: inactive

CN1C(=O)CC(C)(c2ccccc2)C1=O (stereo not given)
Potency [1]: inactive
Potency [2]: inactive
Potency [3]: inactive
Potency [5]: inactive

Cc1ccc(S(=O)(=O)NC2CCCCC2)cc1
Potency [1]: 6.28 µM (active)
Potency [4]: 22.3 µM (active)
Potency [3]: inactive
Potency [5]: 17.7 µM (active)

CCC(C(=O)OCCN(CC)CC)c1ccccc1 (stereo not given)
Potency [1]: inactive
Potency [2]: 11.5 µM (active)
Potency [3]: inactive
Potency [5]: inactive

CN1CCN(CCCN2c3ccccc3Sc3ccc(S(=O)(=O)N(C)C)cc32)CC1
Potency [1]: inactive
Potency [2]: inactive
Potency [3]: 5.35 µM (active)

C=CC(C)(O)CCCC(C)CCCC(C)CCCC(C)C (stereo not given)
Potency [1]: inactive
Potency [2]: 35.4 µM (active)
Potency [3]: inactive
Potency [5]: inactive

CC1CC(O)CC(C)(C)C1 (stereo not given)
Potency [1]: inactive
Potency [4]: inactive
Potency [3]: inactive
Potency [5]: inactive

CC(=O)Oc1ccc(C(=C2CCCCC2)c2ccc(OC(C)=O)cc2)cc1
Potency [1]: 9.77 µM (active)
Potency [2]: inactive
Potency [3]: inactive
Potency [5]: inactive

COc1cc2c(cc1OC)-c1cc(=Nc3c(C)cc(C)cc3C)n(C)c(=O)n1CC2
Potency [1]: 17.4 µM (active)
Potency [2]: inactive

COc1cc2[nH]c(=O)[nH]c(=O)c2cc1OC
Potency [1]: inactive
Potency [4]: inactive
Potency [3]: inactive
Potency [5]: inactive

CCOCCn1c(C2CCN(CCc3ccc(C(C)(C)C(=O)O)cc3)CC2)nc2ccccc21
Potency [1]: inactive
Potency [4]: inactive
Potency [5]: inactive

NC(=O)Nc1ccc(Cl)cc1
Potency [1]: 79.3 µM (active)
Potency [2]: 31.6 µM (active)
Potency [3]: inactive
Potency [5]: inactive

CCCCC(CC)CNCC(CC)CCCC (stereo not given)
Potency [1]: 35.3 µM (active)
Potency [4]: inactive
Potency [3]: inactive
Potency [5]: inactive

OCCSc1ccccc1
Potency [1]: inactive
Potency [2]: 39.9 µM (active)
Potency [3]: inactive
Potency [5]: inactive

CO[C@@]12[C@H](COC(N)=O)C3=C(C(=O)C(C)=C(N)C3=O)N1C[C@@H]1N[C@@H]12
Potency [1]: inactive
Potency [2]: 30.9 µM (active)
Potency [3]: inactive

COc1ccccc1N=Nc1c(S(=O)(=O)O)cc2cc(S(=O)(=O)O)cc(NC(C)=O)c2c1O
Potency [1]: 29.8 µM (active)
Potency [2]: 33.5 µM (active)
Potency [3]: inactive
Potency [5]: 33.5 µM (active)

Fc1c(F)c(F)c(Br)c(F)c1F
Potency [1]: inactive
Potency [4]: inactive
Potency [3]: inactive
Potency [5]: inactive

Cc1nccn1-c1ccc(Sc2cccc(C3(C(N)=O)CCOCC3)c2)cc1
Potency [1]: 20 µM (active)
Potency [4]: 5.64 µM (active)
Potency [5]: 7.96 µM (active)

CC1CC(=O)NN=C1c1ccc(NCC(C)(C)NCC(O)COc2cc(Cl)ccc2C#N)cc1 (stereo not given)
Potency [1]: 13.8 µM (active)
Potency [2]: inactive

O=C(CCCCCCCCC#CI)Oc1ccccc1
Potency [1]: inactive
Potency [4]: 17.4 µM (active)
Potency [3]: inactive
Potency [5]: inactive

N#C/C(=C1\SCC(c2ccccc2Cl)S1)n1ccnc1 (stereo not given)
Potency [1]: 0.0776 µM (active)
Potency [2]: 0.871 µM (active)
Potency [3]: inactive

CCCOC(=O)c1ccc(N)cc1
Potency [1]: 24.5 µM (active)
Potency [2]: 6.45 µM (active)
Potency [3]: inactive

OC(CCCN1CCCCC1)(c1ccccc1)c1ccccc1
Potency [4]: inactive
Potency [2]: inactive
Potency [3]: inactive

O=C(O)c1snc(Cl)c1Cl
Potency [3]: inactive
Potency [5]: inactive

CC(=O)OCC(=O)[C@@]12OC(C)(C)O[C@@H]1C[C@H]1[C@@H]3C[C@H](F)C4=CC(=O)C=C[C@]4(C)[C@@]3(F)[C@@H](O)C[C@@]12C
Potency [3]: inactive
